The results in this text go back to PubChem BioAssay (Tox21).

Molecules are shown by their SMILES. Records with an inconclusive call do not appear. Where a call stands in place of a potency, no number is given. The source made the active and inactive calls. Calls follow the shape of the dose curve; as a rule, active = well fitted activation curve with a large enough effect in the signal ratio in the repeat runs, with a control signal flat (not every such curve was filed as active); inconclusive = weak or mixed curves; inactive = flat fitted curve, though single readings scatter; the % refers to the signal ratio.

This assay in a line: qHTS assay for small molecule activators of the heat shock response signaling pathway (AID 743210). Conditions: HeLa HSE-bla reporter, beta-lactamase ratio, 5 h; series mostly up to 62.6 µM; activation: at the top concentration. The source says:
U.S. Tox21 Program National Center for Advancing Translational Sciences [NCATS] NIH Chemical Genomics Center [NCGC] U.S. Environmental Protection Agency [EPA] National Institutes of Environmental Health Sciences [NIEHS] National Toxicology Program [NTP] U.S. Food and Drug Administration [FDA] Tox21 Assay Overview: Various chemicals, environmental and physiological stress conditions may lead to the activation of heat shock response/ unfolded protein response (HSR/UPR). There are three heat shock transcription factors (HSFs) (HSF-1, -2, and -4) mediating transcriptional regulation of the human HSR. To identify the compounds that activate HSR signaling, HSE-bla HeLa cell line (Invitrogen, Carlsbad, CA, USA) containing a beta-lactamase reporter gene under the control of the heat shock response elements was used to screen the Tox21 10K compound library.
Tox21 Assay Protocol Summary: The CellSensor HSE-bla HeLa cells (Invitrogen, Carlsbad, CA, USA) were dispensed at 1500 cells/6uL/well into 1536-well black wall/clear bottom plates using a Multidrop combi (Thermo Fisher Scientific, Waltham, MA) dispenser. After the assay plates were incubated at 37 C and 5% CO2 overnight, 23 nL of compounds dissolved in DMSO, positive controls or DMSO only was transferred to the assay plate by a Pintool station (Kalypsys, San Diego, CA). The plates were incubated at 37 C for 5 h. After 1 uL of LiveBLAzerTM B/G FRET substrate was added using a Flying Reagent Dispenser (Beckman Coulter, Indianapolis, IN, USA), the plates were incubated at room temperature for 2.5 h, and fluorescence intensity was measured by an Envision plate reader (PerkinElmer, Shelton, CT).
A general note: qHTS replaces the single test concentration by a dilution series.
Regarding `CCC(O)OC(O)CC` (stereo not given), the Potency entry was “inactive”.
Same read-out and setting: the entry for `CC1=CC(=O)NS(=O)(=O)O1` is “inactive”; for `CC(=O)CC(=O)Nc1ccccc1` it is “inactive”; for `COc1ccc(NC(C)=O)cc1N` it is “inactive”.
For `CCCCCOC(C)=O`, the “activation” value was -0.908% [at 81.1 µM] (inactive).
For `COc1cc(Cc2cnc(N)nc2N)cc(OC)c1OC`, the Potency entry was “inactive”.
The same measure, in the same setting: in the case of `O=C(O)CCCCCCCCCCC(=O)O` it was “inactive”; in that of `CCCCCC1=CCCC1=O`, “inactive”.
For `CCc1ccc(CCOc2ccc(CC3SC(=O)NC3=O)cc2)nc1` (stereo not given), the Potency entry was “inactive”.
For the molecule `O=C(O)c1cc(C(=O)O)cc(S(=O)(=O)O)c1`, the “activation” value is -2.91% [at 81.1 µM] (inactive).
Consider `CCN(CC)CCCC(C)Nc1ccnc2cc(Cl)ccc12` (stereo not given), for which the Potency result is “inactive”.
The same measure, in the same setting: the entry for `CCCCC(CC)COC(=O)CCCCC(=O)OCC(CC)CCCC` (stereo not given) is “inactive”.
Still for that read-out and setting: in the case of `CCCC(C)=O` it was “inactive”; in that of `O=C(O)c1cc(=O)c2c(OCC(O)COc3cccc4oc(C(=O)O)cc(=O)c34)cccc2o1`, “inactive”.
Still for that read-out and setting: the entry for `Cc1cccc(O)c1` is “inactive”; for `Cc1occc(=O)c1O` it is “inactive”.
Take `c1ccc(OCCOc2ccccc2)cc1`: the Potency entry was “inactive”.
Still for that read-out and setting: in the case of `C=C(C)C(=O)Nc1ccc(Cl)c(Cl)c1` it was “inactive”.
Same read-out and setting: the entry for `O=c1[nH]c(=O)n([C@H]2C[C@H](O)[C@@H](CO)O2)cc1Br` is “inactive”; for `CCCCCCCCCCCCCCCO` it is “inactive”.
Take `CC[C@H](C)C(=O)O[C@H]1C[C@@H](C)C=C2C=C[C@H](C)[C@H](CC[C@@H]3C[C@@H](O)CC(=O)O3)[C@H]21`: the “activation” value was 2.55% (inactive).
As to `O=C(Oc1ccccc1)c1ccccc1`, the Potency entry is “inactive”.
The same measure, in the same setting: the entry for `CCCCCC(N)=O` is “inactive”; for `OCC(CO)(CBr)CBr` it is “inactive”; for `COc1ccc(Nc2ccccc2)c(C)c1` it is “inactive”.
The same measure, in the same setting: in the case of `O=C(CC(C(=O)OC1CCCCC1)S(=O)(=O)O)OC1CCCCC1` (stereo not given) it was “inactive”; in that of `FC(F)(F)c1ccc(Cl)c(Cl)c1`, “inactive”.
The same measure, in the same setting: in the case of `C=C(C)C(=O)OCCOCCOCCOC(=O)C(=C)C` it was “inactive”; in that of `C/C=C1/CC2C=CC1C2` (stereo not given), “inactive”; in that of `COS(C)(=O)=O`, “inactive”.
Take `CCCCC(CC)CO` (stereo not given): the Potency result is “inactive”.
With `CC(=O)OCC(=O)[C@@]12N=C(C)O[C@@H]1C[C@H]1[C@@H]3CCC4=CC(=O)C=C[C@]4(C)[C@H]3[C@@H](O)C[C@@]12C`, the Potency result is “inactive”.
On the same count and under the same terms, the entry for `CC(=O)CC(=O)Nc1ccccc1C` is “inactive”.
On the same count and under the same terms, in the case of `CCCCCCCCCCCCOCCO` it was “inactive”.
Consider `CCCCCC/C(C=O)=C\c1ccccc1`, for which the Potency result was “inactive”.
The same measure, in the same setting: the entry for `OC[C@H]1O[C@@](CO)(O[C@H]2O[C@H](CO)[C@@H](O)[C@H](O)[C@H]2O)[C@@H](O)[C@@H]1O` is “inactive”.
Same read-out and setting: the entry for `CC1CCC2CC1C2(C)C` (stereo not given) is “inactive”.
For `O=[N+]([O-])c1ccc(/C=C/c2ccc([N+](=O)[O-])cc2S(=O)(=O)O)c(S(=O)(=O)O)c1`, the “activation” value is 0.0169% (inactive).
On to `CC(c1cc2ccccc2s1)N(O)C(N)=O` (stereo not given), for which the Potency result is “inactive”.
Regarding `CCN(CC)c1ccc(C(=O)c2ccccc2C(=O)O)c(O)c1`, the Potency entry was “inactive”.
